Assay results: ChEMBL document CHEMBL1201862, “PubChem BioAssay data set” (2004)
In all, about 400,000 compounds went through this assay and about 2,100 (0.53%) were called active. Not shown: some 14% with an inconclusive outcome. The rule behind the calls is not given here. The entries come from a sample that favours actives as a whole.

Target: Ataxin-2 (Homo sapiens) (UniProt Q99700)
Test: qHTS for Inhibitors of ATXN expression.
Format: functional

Chain of Ataxin-2 (Homo sapiens) (Q99700 whole entry): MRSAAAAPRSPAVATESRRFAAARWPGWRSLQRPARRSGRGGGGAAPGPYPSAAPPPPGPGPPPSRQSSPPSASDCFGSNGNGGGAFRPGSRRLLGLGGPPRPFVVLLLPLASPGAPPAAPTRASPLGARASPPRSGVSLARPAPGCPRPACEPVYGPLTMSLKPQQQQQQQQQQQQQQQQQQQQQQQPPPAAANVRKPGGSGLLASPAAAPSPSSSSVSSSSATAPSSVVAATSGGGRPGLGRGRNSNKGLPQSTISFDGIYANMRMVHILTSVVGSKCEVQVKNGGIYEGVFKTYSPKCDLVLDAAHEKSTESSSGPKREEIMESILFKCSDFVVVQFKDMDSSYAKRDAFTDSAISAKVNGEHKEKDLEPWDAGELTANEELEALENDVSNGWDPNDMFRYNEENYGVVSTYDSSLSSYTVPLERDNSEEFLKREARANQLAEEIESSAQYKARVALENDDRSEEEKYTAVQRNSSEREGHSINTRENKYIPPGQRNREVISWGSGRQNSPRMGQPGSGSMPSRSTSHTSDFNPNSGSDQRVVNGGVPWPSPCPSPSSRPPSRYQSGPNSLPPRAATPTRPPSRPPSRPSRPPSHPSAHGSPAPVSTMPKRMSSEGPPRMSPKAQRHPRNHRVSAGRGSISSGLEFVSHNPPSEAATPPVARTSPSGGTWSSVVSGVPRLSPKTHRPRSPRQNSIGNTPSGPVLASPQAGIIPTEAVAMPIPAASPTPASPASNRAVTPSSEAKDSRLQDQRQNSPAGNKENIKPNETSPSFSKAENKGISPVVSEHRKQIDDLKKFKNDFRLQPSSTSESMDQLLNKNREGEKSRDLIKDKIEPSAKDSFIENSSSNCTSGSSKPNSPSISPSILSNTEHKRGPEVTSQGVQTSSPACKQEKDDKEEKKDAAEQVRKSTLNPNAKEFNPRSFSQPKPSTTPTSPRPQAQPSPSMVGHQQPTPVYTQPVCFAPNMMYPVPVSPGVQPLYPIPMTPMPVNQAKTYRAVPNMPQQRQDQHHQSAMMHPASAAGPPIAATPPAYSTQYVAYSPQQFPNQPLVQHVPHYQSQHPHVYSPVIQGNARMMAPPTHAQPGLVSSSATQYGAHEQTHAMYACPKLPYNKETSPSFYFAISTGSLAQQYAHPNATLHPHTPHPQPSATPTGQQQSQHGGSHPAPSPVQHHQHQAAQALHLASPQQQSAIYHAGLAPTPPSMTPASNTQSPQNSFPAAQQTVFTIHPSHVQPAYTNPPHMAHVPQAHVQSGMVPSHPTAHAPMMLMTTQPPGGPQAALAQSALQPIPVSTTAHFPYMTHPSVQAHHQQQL

Row | Structure (SMILES) | Potency
1 | COc1cc(OC)c(NC(=O)C(C)n2nc(-c3ccc(C)c(C)c3)ccc2=O)cc1Cl (stereo not drawn) | 35.5 µM (active)
2 | CC1=C(C(=O)Nc2ccccn2)C(c2cn(C)nc2C)C2=C(O)CCCC2=N1 (stereo not drawn) | inactive
3 | CCCn1c(O)nnc1SCC(=O)N1N=C2/C(=C/c3ccc(OC)cc3)CCCC2C1c1ccc(OC)cc1 (stereo not drawn) | 25.1 µM (active)
4 | COc1ccc(-c2c(C)c3ccc(O)cc3oc2=O)cc1OC | inactive
5 | Cc1nc2nc(SCc3ccccc3)nn2c(O)c1CCC(C)C | inactive
6 | Cc1[nH]c2ccccc2c1C(=O)CSc1ccc(Cl)cc1 | inactive
7 | COc1ccc(-c2cc3nc(C)c(CCC(=O)NCc4ccc(F)cc4)c(C)n3n2)c(OC)c1 | inactive
8 | COc1ccccc1C1c2[nH]c3ccccc3c2CCN1Cc1cnc(C)s1 (stereo not drawn) | inactive
9 | CCN1CCN(Cc2c(O)ccc3c2O/C(=C\c2ccccc2)C3=O)CC1 | inactive
10 | OCCCc1nc2n(n1)C(c1ccccc1)C=C(c1ccccc1)N2 (stereo not drawn) | inactive
11 | OC(c1ccccc1)(c1nc(-c2cc(F)cc(F)c2)cs1)C(F)(F)F (stereo not drawn) | 35.5 µM (active)
12 | N#CC1=C(N)Oc2cc(O)ccc2C1c1ccc(Br)s1 (stereo not drawn) | inactive
13 | CCC1(CC)Nc2ccccc2C(=O)N1c1ccc(OC)cc1 | inactive
14 | CCCC(=O)Nc1nn(CCC)c2nc3ccccc3cc12 | inactive
15 | COc1c2c(c(OC)c3c1c(=O)c1ccccc1n3C)OCO2 | inactive
16 | CCCCn1nc(NC(=O)CCC)c2cc3cc(OC)ccc3nc21 | inactive
17 | O=C1CSC(N/N=C/c2ccncc2)=N1 | inactive
18 | Cc1nc(C)c(C(=O)N2CCCC(C(=O)c3ccc4ccccc4c3)C2)s1 (stereo not drawn) | 28.2 µM (active)
19 | Cc1ccc(C)c(-n2c(=O)c(C#N)cc3c(=O)n4ccccc4nc32)c1 | inactive
20 | C=C1C(=O)C2=CC1CCC(=O)C1(C)CCC(OC(C)=O)C(C)(C)C1CC2O (stereo not drawn) | 28.2 µM (active)
21 | COCCn1c(=N)c(C(=O)NCC2CCCO2)cc2c(=O)n3ccccc3nc21 (stereo not drawn) | inactive
22 | CCC(=O)N(CC)C1=C(O)C(=O)c2ccccc2C1=O | inactive
23 | c1ccc(CN2CCN(Cc3nnc(-c4ccccc4)o3)CC2)cc1 | inactive
24 | Cc1ccc(NC(=O)c2sc3nc(-c4ccc(F)cc4)ccc3c2N)cc1F | inactive
25 | CCOc1ccc(CNC(=O)C2CCCN(c3nnc(C)c4c(C)n(-c5ccccc5)nc34)C2)cc1 (stereo not drawn) | 15.8 µM (active)
26 | COc1ccc(C)cc1N(C(=O)c1ccccc1F)c1nc2ccccc2s1 | inactive

Row | Structure (SMILES) | Potency
27 | COc1ccc2c(c1)CCC1=C2N=C(S)NC1c1ccc(N(C)C)cc1 (stereo not drawn) | inactive
28 | Cc1c(O[C@@H]2O[C@H](CO)[C@@H](O)[C@H](O)[C@H]2O)ccc2c1oc(=O)c1ccccc12 | inactive
29 | Cc1ccc(C(=O)c2coc3c2C(=O)C(=O)c2ccccc2-3)cc1 | 39.8 µM (active)
30 | Oc1ccc(-c2onc3ccc(Cl)cc23)cc1 | inactive
31 | CCCn1nc(-c2ccccc2)c2nc3ccccc3nc21 | inactive
32 | CC(C)CN(CC(C)C)CC(O)Cn1cc(/C=C/C(=O)c2ccccc2)c2ccccc21 (stereo not drawn) | inactive
33 | CC(C)(C)C(=O)NC(=S)Nc1ccc(C(F)(F)F)cc1 | inactive
34 | COc1cccc(-c2nc(SCC(=O)Nc3nc(-c4ccccc4)c(C)s3)nc(O)c2C#N)c1 | inactive
35 | COc1ccc(-c2cc(C(=O)Nc3cc(S(N)(=O)=O)ccc3C)c3ccccc3n2)cc1OC | inactive
36 | Cc1ccccc1NC(=O)c1ccc(N(Cc2ccccc2)S(C)(=O)=O)cc1 | 35.5 µM (active)
37 | COc1cc(/C=N/NC(=O)c2ccccn2)cc2c1OCO2 | inactive
38 | CCN(CC)C(=O)c1cc2c(=O)n3cccc(C)c3nc2s1 | inactive
39 | C=CCn1/c(=N/C(=O)c2sc3ccccc3c2Cl)sc2cc(S(N)(=O)=O)ccc21 | 12.6 µM (active)
40 | CC1CN(Cc2cnc(Cl)s2)CC(C)O1 (stereo not drawn) | inactive
41 | Nc1c(C(=O)Nc2ccccc2F)sc2nc(Cc3ccccc3)cc(C(F)(F)F)c12 | inactive
42 | O=C(O)c1ccc(CP(=O)(c2ccccc2)c2ccccc2)cc1 | inactive
43 | Cn1cc(C(=O)CCl)c2ccccc21 | 35.5 µM (active)
44 | COC(=O)c1ccc(NC(=O)c2c(NCc3ccc(OC)c(OC)c3)sc3c2CCCC3)cc1 | 17.8 µM (active)
45 | CC1(C)Cc2c(sc3nc(SCC(=O)O)nc(N)c23)CO1 | inactive
46 | CC(=O)c1cc2c(C)cc(=O)oc2cc1O | inactive
47 | c1ccc(CCNc2ccnc3cc4ccccc4cc23)cc1 | inactive
48 | COc1cccc(N/C=C/C(=O)c2ccc(Cl)cc2)c1 | inactive
49 | CCOc1cccc(CN2CCCC(C(=O)c3cccc(C(F)(F)F)c3)C2)c1O (stereo not drawn) | inactive
50 | COc1ccc([N+](=O)[O-])c(S(=O)(=O)c2ccccc2)n1 | 7.52 µM (active)
51 | Cc1cc(O)nc2nc3ccccc3n12 | inactive
52 | CC1(c2ccccc2)NC(=O)N(CC(=O)NCc2cccc(Cl)c2)C1=O (stereo not drawn) | inactive

Row | Structure (SMILES) | Potency
53 | O=c1cc(-c2ccccc2)c2c(O)cc(O)cc2o1 | inactive
54 | CC1=NN(c2ccccc2)C(=O)/C1=C/C=C/c1ccc(N(C)C)cc1 | 17.8 µM (active)
55 | CC12CC3(C)CC(C)(C1)CC(C(=O)NCc1ccccn1)(C2)C3 | inactive
56 | CN(C)CCCN(C(=O)CCOc1ccccc1)c1nc2c(F)cccc2s1 | 22.4 µM (active)
57 | COc1cccc(/C=N/NC(=O)NC2CCCCC2)c1O | inactive
58 | Cn1nc([N+](=O)[O-])nc1Sc1cccc2cccnc12 | 7.94 µM (active)
59 | CCCCCc1c(-c2cccc(OC)c2)ncn1CCc1ccccc1OC | 31.6 µM (active)
60 | Cc1c(Cl)cccc1NC(=O)C1CCCN(C(=O)c2cnn(-c3ccccc3)c2-n2cccc2)C1 (stereo not drawn) | 39.8 µM (active)
61 | O=C(CCC(=O)N1CCOc2ccc(Cl)cc21)NCCCN1CCC(Cc2ccccc2)CC1 | 26.7 µM (active)
62 | COc1ccc(-c2c(C)n[nH]c2-c2ccc(OC)c(C)c2O)cc1 | 39.8 µM (active)
63 | CCOCCCn1/c(=N/C(C)=O)c(C#N)cc2c(=O)n3cccc(C)c3nc21 | inactive
64 | CCOC(=O)c1sc2nc(C3CC3)cc(-c3ccc(F)cc3)c2c1N | inactive
65 | Cc1nc2ccccc2c2c(N)c3ccccc3n12 | inactive
66 | COc1cc2ccccc2cc1C(=O)Nc1ccc(O)cc1 | inactive
67 | Cc1cc(C)c(C(=O)Nc2ccccc2)c(CC(C)(C)C(=O)O)c1 | inactive
68 | CN(C)CCNc1nc2sc3c(c2c(=O)n1CCc1ccccc1)CCCCC3 | 22.4 µM (active)
69 | CC(=O)c1c(C)[nH]c(C(=O)CN2C(=O)NC(C)(CCC(C)C)C2=O)c1C (stereo not drawn) | inactive
70 | COc1cc(/C=C/c2onc(C)c2[N+](=O)[O-])cc(OC)c1OC | inactive
71 | Cc1ccc(-n2[nH]c(C)c(/C=N/Nc3ccc([N+](=O)[O-])cc3[N+](=O)[O-])c2=O)cc1 | 14.1 µM (active)
72 | N#Cc1cc2c(=O)n3ccccc3nc2n(-c2ccccc2Cl)c1=O | inactive
73 | Cc1cc(NC(=O)CCN2CCC(C)CC2)ccc1Br | inactive
74 | COCCCNC(=O)/C(C#N)=C/c1c(N2CCN(C)CC2)nc2ccccn2c1=O | inactive
75 | C=CCn1c(=N)c(C(=O)NCCCOC)cc2c(=O)n3cccc(C)c3nc21 | inactive
76 | CC(=O)Nc1nc2n(n1)C(c1ccc(F)cc1)C=C(c1ccccc1)N2 (stereo not drawn) | inactive
77 | O=C(CCCCCn1c(=S)[nH]c2ccc(N3CCOCC3)cc2c1=O)NCc1ccc2c(c1)OCO2 | inactive
78 | O=C(COc1coc(CN2CCc3ccccc32)cc1=O)N1CCCCC1 | inactive

Row | Structure (SMILES) | Potency
79 | CNC(=O)c1ccc(NC(=O)CC2SC(N3CCCC3)=NC2=O)cc1 (stereo not drawn) | inactive
80 | Cc1cc(C)n(CCC(=O)Nc2cccc(F)c2)n1 | inactive
81 | COc1ccc(C2=Nc3nc(-c4ccccc4)cn3C(c3ccc(OC)cc3)C2)cc1 (stereo not drawn) | inactive
82 | Cc1ccc(Cl)cc1N1CCN(C(=O)c2cnn(-c3ccc(Cl)cc3)c2C2CCNCC2)CC1 | 39.8 µM (active)
83 | CC1CCCCN1S(=O)(=O)c1ccc(C(=O)N(CCCN(C)C)c2nc3ccc(Br)cc3s2)cc1 (stereo not drawn) | 39.8 µM (active)
84 | CC1CCc2nc(/C(C#N)=C/c3cccnc3)sc2C1 (stereo not drawn) | inactive
85 | Cc1ccc(C(C)NC(=O)C23CC4CC(CC(C4)C2)C3)cc1 (stereo not drawn) | inactive
86 | Brc1ccc2nc(-c3cccs3)c(NCC3CCCO3)n2c1 (stereo not drawn) | inactive
87 | CCOC(=O)c1sc(NC(=O)c2nc3nc(C)cc(C(F)F)n3n2)c(C(=O)OC)c1C | inactive
88 | COc1cccc(C2C=C(c3ccc(Br)s3)Nc3ncnn32)c1OC (stereo not drawn) | inactive
89 | N=C1c2c(cc(O)n3c2nc2ccccc23)CN1CCN1CCOCC1 | inactive
90 | Cc1nc2c(S(=O)(=O)c3ccccc3)cnn2c(C)c1C | inactive
91 | CC(=O)N1CCN(c2ccc(NC(=O)c3cccc(F)c3)cc2)CC1 | inactive
92 | Cc1cc(N2CCN(C)CC2)nc2ccc(NC(S)=NCCN3CCc4ccccc4C3)cc12 | 28.2 µM (active)
93 | COc1ccc(OC(C)C(=O)N(C)Cc2nc(-c3ccccc3)no2)cc1 (stereo not drawn) | inactive
94 | O=c1c(O)c(-c2ccc(O)c(O)c2)oc2cc(O)ccc12 | inactive
95 | COc1ccc(CC(=O)Nc2sc3c(c2C(=O)Nc2cccc(Cl)c2)CCCCC3)cc1 | 28.2 µM (active)
96 | O=C1c2cccc3c([N+](=O)[O-])ccc(c23)C(=O)N1c1ccc(Cl)cn1 | inactive
97 | CCN(CC)c1ccc2cc(C(N)=O)c(=N)oc2c1 | inactive
98 | CCn1c(=O)c(C(=O)NCc2ccc3c(c2)OCO3)c(O)c2ccccc21 | inactive
99 | N#Cc1c(C(F)(F)F)cc(-c2ccco2)nc1SCc1ccncc1 | inactive
100 | O=C1OCCN1C(=O)[C@H]1[C@H](c2ccc(F)cc2)C(c2ccc(F)cc2)=NN1c1ccccc1 | inactive
101 | O=Cc1cn(CC(=O)N2CCc3ccccc32)c2ccccc12 | inactive
102 | Cc1ccc2c(Cl)cc(Cl)c(OCC(=O)NC(C)(C)C)c2n1 | inactive
103 | CCCCN(CCCNC(=O)c1cc(Nc2ccc(OC)c(OC)c2)nc2ccccc12)Cc1ccccc1 | 22.4 µM (active)
